From PubChem BioAssay (NCI) come the findings set out here.

Among the test systems are DU-145 prostate; K-562 leukemia; MALME-3M melanoma; MDA-MB-231 breast; RXF 393 renal; SF-268 CNS; SF-295 CNS; SF-539 CNS; UACC-257 melanoma; M14 melanoma.
Test in all cases: NCI-60 one-dose screen, 48 h (100 = growth as untreated, 0 = no growth, -100 = all killed)
What all share (conditions): 10 µM unless noted

Molecules are shown by their SMILES. Where “and” joins values, the source holds several entries; their conditions need not be identical. Identical values can stand only once. This is part of a sample that, as a whole, favours compounds with a hit. Of some 83,000 tested, about 20% had one in any assay.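 Percent growth is the endpoint: 0 to 100 indicates growth inhibition (40 means 60% inhibition), 0 means no net growth, and negative values indicate cell death.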 Calls of active or inactive are those of the source. How the source made its calls: active means growth percent below 10; inactive means the rest.

For the compound `Cc1ccc(-c2nc3nc(-c4ccc(Br)cc4)nc(N4CCCNCC4)c3o2)cc1`, the growth in the experiment on DU-145 prostate was 14.2% (inactive); in the experiment with K-562 leukemia, -48.4% (active); with MALME-3M melanoma it was 88.3% (inactive); in the experiment with MDA-MB-231 breast, -57% (active); with RXF 393 renal, 87.1% (inactive); with SF-268 CNS, 98.6% (inactive). Further, the growth was 69.2% (inactive) in the experiment with SF-295 CNS, 3.79% (active) in the experiment with SF-539 CNS, 103% (inactive) with UACC-257 melanoma and -54.2% (active) in the experiment on M14 melanoma.

For the compound `Fc1ccc(NC(c2ccc(F)cc2)C2CCN(CCCCc3ccccc3)CC2)cc1` (stereo not given), the growth in the experiment with DU-145 prostate is 19.3% (inactive); in the experiment on K-562 leukemia, -29.1% (active); with MALME-3M melanoma it was 32.6% (inactive); in the experiment with MDA-MB-231 breast, 6.83% (active); with RXF 393 renal it was 10.9% (inactive); in the experiment on SF-268 CNS, 44.2% (inactive). Besides, the growth with SF-295 CNS is 34.6% (inactive); with SF-539 CNS, 40.5% (inactive); in the experiment with UACC-257 melanoma it was 60.7% (inactive); in the experiment with M14 melanoma, 24.7% (inactive).

For `CCOC(=O)c1c(-c2ccc(OC)cc2)c(C#N)c2c(C#N)c(N)nn2c1N`, the growth in the experiment with DU-145 prostate was 56.1% (inactive); in the experiment on K-562 leukemia, 5.64% (active); in the experiment on MALME-3M melanoma, 30.8% (inactive); with MDA-MB-231 breast, 28.4% (inactive); in the experiment on RXF 393 renal it was 59.7% (inactive); in the experiment with SF-268 CNS, 40.2% (inactive). In addition, the growth was 28.2% (inactive) in the experiment on SF-295 CNS, 25.1% (inactive) with SF-539 CNS, 49.9% (inactive) in the experiment on UACC-257 melanoma and 34.2% (inactive) in the experiment with M14 melanoma.

On to `CCC(=O)Oc1cc(Cl)c(Cl)cc1Cl`, for which the growth in the experiment with DU-145 prostate was 103% (inactive); in the experiment on K-562 leukemia, 101% (inactive); with MALME-3M melanoma it was 108% (inactive); in the experiment on MDA-MB-231 breast, 114% (inactive); in the experiment on RXF 393 renal, 113% (inactive); in the experiment on SF-268 CNS, 97.9% (inactive). For the same compound, the growth is 96% (inactive) in the experiment on SF-295 CNS, 97.1% (inactive) in the experiment on SF-539 CNS, 95.8% (inactive) in the experiment with UACC-257 melanoma and 99.5% (inactive) with M14 melanoma.

Regarding `Nc1ccc(-c2ccc(N)c(Br)c2)cc1Br`, the growth in the experiment with DU-145 prostate was 68.1% (inactive); in the experiment with K-562 leukemia it was 22.4% (inactive); with MALME-3M melanoma, 55.4% (inactive); in the experiment on MDA-MB-231 breast, 51.8% (inactive); with RXF 393 renal it was 57.5% (inactive); with SF-268 CNS, 44.3% (inactive). The growth in the experiment with SF-295 CNS was 62.8% (inactive); in the experiment on SF-539 CNS it was 29.5% (inactive); in the experiment on UACC-257 melanoma, 78.1% (inactive); in the experiment on M14 melanoma it was 26.9% (inactive).

Turning to `CC1=C2[C@@H](CC1)[C@]1(C)O[C@@](C3CC3)(C[C@H]1OC(=O)CO)[C@H]2OC(=O)/C=C/c1ccccc1`, the growth is 105% (inactive) in the experiment with DU-145 prostate; 79.4% (inactive) with K-562 leukemia; 90.9% (inactive) in the experiment with MALME-3M melanoma; 81.2% (inactive) in the experiment on MDA-MB-231 breast; 38.4% (inactive) with RXF 393 renal; 41% (inactive) in the experiment on SF-268 CNS. The growth with SF-295 CNS was 100% (inactive); in the experiment on SF-539 CNS, 109% (inactive); with UACC-257 melanoma it was 92.1% (inactive); with M14 melanoma it was 96.4% (inactive).

On to `COC1=CC(=O)C(OC)=C(O)C1=O`, for which the growth with DU-145 prostate is 109% (inactive); with K-562 leukemia, 103% (inactive); in the experiment on MALME-3M melanoma it was 97.7% (inactive); in the experiment on MDA-MB-231 breast, 100% (inactive); in the experiment with RXF 393 renal it was 104% (inactive); with SF-268 CNS, 107% (inactive). The growth in the experiment with SF-295 CNS was 102% (inactive); with SF-539 CNS, 92.4% (inactive); in the experiment with UACC-257 melanoma it was 97.4% (inactive); with M14 melanoma it was 97.2% (inactive).

As for `COc1cc(/C=N/NC(=O)CCN2c3ccccc3Sc3ccccc32)cc(OC)c1OC`, the growth with DU-145 prostate was 97.4% (inactive); with K-562 leukemia, 61.7% (inactive); with MALME-3M melanoma, 93.3% (inactive); with MDA-MB-231 breast, 68.5% (inactive); with RXF 393 renal, 85.8% (inactive); in the experiment with SF-268 CNS it was 93.8% (inactive). In addition, the growth with SF-295 CNS was 74.3% (inactive); in the experiment on SF-539 CNS it was 85.6% (inactive); in the experiment with UACC-257 melanoma, 92.7% (inactive); in the experiment with M14 melanoma it was 79.3% (inactive).

Consider `N=c1c2c(-c3ccccc3)c(-c3ccccc3)oc2ncn1NC(=O)c1cccnc1`, for which the growth is 106% (inactive) in the experiment on DU-145 prostate; 87.8% (inactive) with K-562 leukemia; 114% (inactive) in the experiment with MALME-3M melanoma; 102% (inactive) in the experiment with MDA-MB-231 breast; 117% (inactive) in the experiment with RXF 393 renal; 106% (inactive) with SF-268 CNS. For the same compound, the growth was 101% (inactive) in the experiment on SF-295 CNS, 97.2% (inactive) with SF-539 CNS, 105% (inactive) with UACC-257 melanoma and 105% (inactive) in the experiment on M14 melanoma.

`COc1ccc(C(=O)c2ccc(OC)c(OC)c2OC)cc1`: the growth with DU-145 prostate is 25.9% (inactive) and 6.1% (active); in the experiment on K-562 leukemia, 29.3% (inactive) and 14.6% (inactive); with MALME-3M melanoma it was 51.5% (inactive) and 23.2% (inactive); in the experiment on MDA-MB-231 breast, 59.2% (inactive) and 48.2% (inactive); in the experiment with RXF 393 renal, 9.82% (active) and 15.4% (inactive); in the experiment with SF-268 CNS it was 49.3% (inactive) and 42.7% (inactive). Moreover, the growth in the experiment with SF-295 CNS was 13.2% (inactive) and -15.2% (active); in the experiment with SF-539 CNS, 9.19% (active) and -30.5% (active); with UACC-257 melanoma it was 48.6% (inactive) and 61% (inactive); in the experiment on M14 melanoma, 24.5% (inactive) and 16.9% (inactive).

With `C=C1C(=O)O[C@@H]2[C@H]3[C@H](COC(C)=O)[C@@H](OC(C)=O)C[C@H]3C(=C)[C@@H](O)C[C@@H]12`, the growth is 76.5% (inactive) in the experiment on DU-145 prostate; 86.8% (inactive) with K-562 leukemia; 88.9% (inactive) in the experiment on MALME-3M melanoma; 99% (inactive) in the experiment with MDA-MB-231 breast; 99.5% (inactive) in the experiment with RXF 393 renal; 96.5% (inactive) in the experiment with SF-268 CNS. Besides, the growth in the experiment with SF-295 CNS is 103% (inactive); in the experiment on SF-539 CNS, 103% (inactive); with UACC-257 melanoma, 83.3% (inactive); with M14 melanoma, 87.6% (inactive).
